# Test results reported in PubChem BioAssay (EPA / NIEHS).
# Results filed as inconclusive are left out. Calls of active or inactive are those of the source. The calls were made as follows: active = hit-call score of the fitted dose curve at least 0.9, where 1 is the maximum; inconclusive = response in the unintended direction; inactive = score below 0.9.
# How the values were obtained:
# [1] = target: human Neurotensin Receptor (NTS), NTSR1 (gene 4923) (UniProt P30989); assay: NVS_GPCR_hNTS: NovaScreen (NVS) G Protein-Coupled Receptor Assay for human Neurotensin Receptor (NTS) (AID 2283279)
# Method in brief: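 Compounds competed with a radiolabelled ligand for binding to CHO-derived human neurotensin receptor; bound signal counted after filtration, 1 h. Screened first at a single concentration of 25 uM in duplicate, then concentration series to 50 uM maximum for actives.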
# [2] = target: human Neurokinin, NK2 Receptor, TACR2 (gene 6865) (UniProt P21452); assay: NVS_GPCR_hNK2: NovaScreen (NVS) G Protein-Coupled Receptor Assay for human Neurokinin, NK2 Receptor (AID 2283278);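 also: actives reduce bound radioligand signal relative to DMSO baseline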
# Method in brief: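 Radioligand binding on membranes from CHO cells expressing receptor, filter-based scintillation read 4 h after dosing. Initial duplicate screen at 25 uM, actives in concentration series; loss of signal versus DMSO.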
# [3] = target: human Opioid Receptor Delta 1 (Opiate D1), OPRD1 (gene 4985) (UniProt P41143); assay: NVS_GPCR_hOpiate_D1: NovaScreen (NVS) G Protein-Coupled Receptor Assay for human Opioid Receptor Delta 1 (Opiate D1) (AID 2283280)
# Method in brief: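 Membrane preparations from CHO cells bearing the human receptor were incubated 1 h with test chemical, and bound radioligand was counted after filtration. Actives from 25 uM duplicate screening were retested in concentration-response.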
# [4] = target: human Purinergic Receptor P2Y, P2RY1 (gene 5028) (UniProt P47900); assay: NVS_GPCR_hPY2: NovaScreen (NVS) G Protein-Coupled Receptor Assay for human Purinergic Receptor P2Y (AID 2283281)
# Method in brief: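 Filtration scintillation readout of radioligand displacement on U937 extract, measured 1 h post-dosing. Single 25 uM duplicate screen, then singleton concentration series to 50 uM for chemicals passing threshold; DMSO as baseline.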
# [5] = target: human Thromboxane A2 Receptor (TXA2), TBXA2R (gene 6915) (UniProt P21731); assay: NVS_GPCR_hTXA2: NovaScreen (NVS) G Protein-Coupled Receptor Assay for human Thromboxane A2 Receptor (TXA2) (AID 2283282);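 also: actives reduce bound radioligand signal relative to DMSO baseline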
# Method in brief: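 Human platelet-derived receptor preparation incubated with test chemical and radiolabelled ligand for 1 hour, cell-free. Bound label was separated by filtration and counted; displacement relative to DMSO controls gave activity, screened at 25 uM, then titrated.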
# [6] = target: human Orphanin, Opioid Related Nociceptin Receptor 1 (ORL1), OPRL1 (gene 4987) (UniProt P41146); assay: NVS_GPCR_hORL1: NovaScreen (NVS) G Protein-Coupled Receptor Assay for human Orphanin, Opioid Related Nociceptin Receptor 1 (ORL1) (AID 2283283)
# Method in brief: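 Cell-free binding using HEK293-derived receptor protein: radioligand displacement measured by filter scintillation 1 hour after dosing. Primary testing at 25 uM in duplicate, followed by singleton concentration series up to 50 uM; DMSO served as negative control.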
# [7] = system: rabbit Platelet Activating Factor Receptor (PAF), gene 100354046; assay: NVS_GPCR_rabPAF: NovaScreen (NVS) G Protein-Coupled Receptor Assay for rabbit Platelet Activating Factor Receptor (PAF) (AID 2283287)
# Method in brief: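 Rabbit platelet membrane preparation; radioligand displacement read by filter-based scintillation counting 1 h after dosing, loss of signal versus DMSO. Primary screen in duplicate at 25 uM, actives followed up in concentration series.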
# [8] = target: rat Serotonin, 5-Hydroxytryptamine Receptor 1 (5HT1), Non-Selective Binding, Htr1a (gene 24473) (UniProt P19327); assay: NVS_GPCR_r5HT1_NonSelective: NovaScreen (NVS) G Protein-Coupled Receptor Assay for rat Serotonin, 5-Hydroxytryptamine Receptor 1 (5HT1), Non-Selective Binding (AID 2283286)
# Experimental: NVS_GPCR_r5HT1_NonSelective is a biochemical, single-readout assay that uses extracted gene-proteins from Rat cortical membranes in a tissue-based cell-free assay. Measurements were taken 1 hour after chemical dosing in a 48-well plate.NVS_GPCR_r5HT1_NonSelective is one of one assay component(s) measured or calculated from the NVS_GPCR_r5HT1_NonSelective assay. It is designed to make measurements of radioligand binding, a form of binding reporter, as detected with scintillation counting signals by Filter-based radiodetection technology.Data from the assay component NVS_GPCR_r5HT1_NonSelective was analyzed into 1 assay endpoint. This assay endpoint, NVS_GPCR_r5HT1_NonSelective, was analyzed in the positive analysis fitting direction relative to DMSO as the negative control and baseline of activity. Using a type of binding reporter, loss-of-signal activity can be used to understand changes in the binding as they relate to the gene Htr1a. Furthermore, this assay endpoint can be referred to as a primary readout, because the performed assay has only produced 1 assay endpoint. To generalize the intended target to other relatable targets, this assay endpoint is annotated to the gpcr intended target family, where the subfamily is rhodopsin-like receptor.
# Binding assays used specific radioligands (tritiated, iodinated) with non-radioactive competitive displacement ligands in agonist or antagonist protocols (as indicated) and various reference compounds and inhibitors to titrate specific binding to receptors and transporters. Most enzyme assays (CYPs, kinases, phosphatases, proteases, HDACs) used recombinant protein and specific substrates (fluorescence mostly, some colorimetric and radioactive) and inhibitors, followed by a biochemical separation of substrate and product. All assays for the biochemical HTS were initially run in duplicate at a single concentration (10 uM for CYP450 assays and 25 uM for all others). Assay-chemical combinations meeting a pre-defined threshold (e.g., 30% inhibition and other criteria defined below) were then run in singleton concentration-response format with maximum concentration of 20 uM for CYPs and 50 uM for all others. Each assay was run with positive and negative controls, and concurrent controls on every plate. The follow-up (secondary) screen tested active chemical-pairs in concentration series, as well as a few additional assays not tested in the primary screen, some selected negative inactives, and several cases re-run in the concentration series for confirmatory purposes.
# [9] = target: mouse Cholecystokinin, CCK1 Receptor (CCKA), Cckar (gene 12425) (UniProt O08786); assay: NVS_GPCR_mCCKAPeripheral: NovaScreen (NVS) G Protein-Coupled Receptor Assay for mouse Cholecystokinin, CCK1 Receptor (CCKA) (AID 2283285)
# Method in brief: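 Chemicals were first screened in duplicate at 25 uM, with those meeting threshold (e.g., 30% inhibition) retested in singleton concentration series to 50 uM maximum. Binding of radioligand to mouse pancreatic membranes was read after 2 h by filtration and scintillation counting.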
# [10] = target: human Vasopressin 1A Receptor (V1A), AVPR1A (gene 552) (UniProt P37288); assay: NVS_GPCR_hV1A: NovaScreen (NVS) G Protein-Coupled Receptor Assay for human Vasopressin 1A Receptor (V1A) (AID 2283284)
# Method in brief: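 Single-concentration duplicate screen at 25 uM, with concentration-response follow-up (top 50 uM) for actives. The assay measured displacement of a radioligand from human platelet-derived receptor after 1.5 h, detected by filtration and scintillation counting.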
# Chain of human Orphanin, Opioid Related Nociceptin Receptor 1 (ORL1), OPRL1 (gene 4987) (P41146 whole entry, looked up): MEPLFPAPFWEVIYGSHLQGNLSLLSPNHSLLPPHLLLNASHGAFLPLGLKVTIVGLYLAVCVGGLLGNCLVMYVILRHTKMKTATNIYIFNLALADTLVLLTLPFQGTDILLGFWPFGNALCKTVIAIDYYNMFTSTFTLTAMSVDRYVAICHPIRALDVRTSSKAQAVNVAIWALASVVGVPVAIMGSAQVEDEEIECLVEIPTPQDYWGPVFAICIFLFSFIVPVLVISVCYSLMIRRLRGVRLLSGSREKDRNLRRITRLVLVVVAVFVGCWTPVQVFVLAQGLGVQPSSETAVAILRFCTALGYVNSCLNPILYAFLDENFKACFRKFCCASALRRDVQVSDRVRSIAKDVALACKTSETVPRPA
# Chain of human Purinergic Receptor P2Y, P2RY1 (gene 5028) (P47900 whole entry, looked up): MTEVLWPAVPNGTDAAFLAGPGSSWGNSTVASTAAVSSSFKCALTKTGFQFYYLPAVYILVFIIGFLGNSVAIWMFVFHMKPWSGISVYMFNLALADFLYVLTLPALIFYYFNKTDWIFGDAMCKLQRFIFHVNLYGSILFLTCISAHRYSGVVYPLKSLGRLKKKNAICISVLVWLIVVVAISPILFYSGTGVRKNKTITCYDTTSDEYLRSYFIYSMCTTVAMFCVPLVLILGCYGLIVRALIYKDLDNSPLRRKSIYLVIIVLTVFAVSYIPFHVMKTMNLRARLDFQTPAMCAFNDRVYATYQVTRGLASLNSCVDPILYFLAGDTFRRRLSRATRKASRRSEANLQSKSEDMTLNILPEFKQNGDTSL
# Chain of human Opioid Receptor Delta 1 (Opiate D1), OPRD1 (gene 4985) (P41143 whole entry, looked up): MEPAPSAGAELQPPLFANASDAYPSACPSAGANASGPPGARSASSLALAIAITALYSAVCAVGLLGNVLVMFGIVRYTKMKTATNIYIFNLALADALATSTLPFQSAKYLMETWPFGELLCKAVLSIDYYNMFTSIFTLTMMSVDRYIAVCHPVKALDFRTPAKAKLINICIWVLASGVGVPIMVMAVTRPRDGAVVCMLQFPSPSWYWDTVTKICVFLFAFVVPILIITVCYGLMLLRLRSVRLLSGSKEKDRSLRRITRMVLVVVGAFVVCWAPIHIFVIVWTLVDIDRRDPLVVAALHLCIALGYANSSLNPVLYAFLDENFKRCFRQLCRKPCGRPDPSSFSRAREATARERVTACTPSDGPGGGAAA
# Chain of human Neurokinin, NK2 Receptor, TACR2 (gene 6865) (P21452 whole entry, looked up): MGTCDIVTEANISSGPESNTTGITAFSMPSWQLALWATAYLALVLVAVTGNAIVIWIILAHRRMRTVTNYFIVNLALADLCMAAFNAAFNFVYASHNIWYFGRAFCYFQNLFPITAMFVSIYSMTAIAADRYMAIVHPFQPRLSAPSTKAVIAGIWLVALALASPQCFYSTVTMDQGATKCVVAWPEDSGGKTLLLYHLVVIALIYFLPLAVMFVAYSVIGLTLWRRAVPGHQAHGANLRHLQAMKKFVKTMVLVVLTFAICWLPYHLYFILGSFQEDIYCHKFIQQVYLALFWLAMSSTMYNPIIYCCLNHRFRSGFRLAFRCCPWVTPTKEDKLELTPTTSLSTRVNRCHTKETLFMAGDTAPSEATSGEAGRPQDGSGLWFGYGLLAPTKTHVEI
# Chain of rat Serotonin, 5-Hydroxytryptamine Receptor 1 (5HT1), Non-Selective Binding, Htr1a (gene 24473) (P19327 whole entry, looked up): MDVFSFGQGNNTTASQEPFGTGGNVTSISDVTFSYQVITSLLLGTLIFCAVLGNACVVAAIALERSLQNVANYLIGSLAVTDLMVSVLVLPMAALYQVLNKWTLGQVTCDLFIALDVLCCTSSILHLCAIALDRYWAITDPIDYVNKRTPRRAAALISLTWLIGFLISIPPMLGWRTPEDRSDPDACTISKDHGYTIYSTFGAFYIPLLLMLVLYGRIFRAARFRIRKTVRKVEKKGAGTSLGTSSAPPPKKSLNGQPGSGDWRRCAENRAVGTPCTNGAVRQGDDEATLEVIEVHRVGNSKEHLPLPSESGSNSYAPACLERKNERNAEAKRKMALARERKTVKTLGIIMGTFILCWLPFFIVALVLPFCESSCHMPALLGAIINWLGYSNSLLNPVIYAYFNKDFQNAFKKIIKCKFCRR
# Chain of human Thromboxane A2 Receptor (TXA2), TBXA2R (gene 6915) (P21731 whole entry, looked up): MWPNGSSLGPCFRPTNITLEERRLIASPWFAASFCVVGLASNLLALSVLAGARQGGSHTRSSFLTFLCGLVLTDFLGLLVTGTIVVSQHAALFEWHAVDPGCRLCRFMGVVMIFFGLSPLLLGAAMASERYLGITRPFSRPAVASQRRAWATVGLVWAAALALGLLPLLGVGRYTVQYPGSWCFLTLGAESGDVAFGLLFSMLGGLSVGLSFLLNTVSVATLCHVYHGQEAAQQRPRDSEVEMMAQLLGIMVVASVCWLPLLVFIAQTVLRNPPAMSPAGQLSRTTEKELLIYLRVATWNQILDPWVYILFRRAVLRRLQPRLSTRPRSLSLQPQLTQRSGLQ
# Chain of mouse Cholecystokinin, CCK1 Receptor (CCKA), Cckar (gene 12425) (O08786 whole entry, looked up): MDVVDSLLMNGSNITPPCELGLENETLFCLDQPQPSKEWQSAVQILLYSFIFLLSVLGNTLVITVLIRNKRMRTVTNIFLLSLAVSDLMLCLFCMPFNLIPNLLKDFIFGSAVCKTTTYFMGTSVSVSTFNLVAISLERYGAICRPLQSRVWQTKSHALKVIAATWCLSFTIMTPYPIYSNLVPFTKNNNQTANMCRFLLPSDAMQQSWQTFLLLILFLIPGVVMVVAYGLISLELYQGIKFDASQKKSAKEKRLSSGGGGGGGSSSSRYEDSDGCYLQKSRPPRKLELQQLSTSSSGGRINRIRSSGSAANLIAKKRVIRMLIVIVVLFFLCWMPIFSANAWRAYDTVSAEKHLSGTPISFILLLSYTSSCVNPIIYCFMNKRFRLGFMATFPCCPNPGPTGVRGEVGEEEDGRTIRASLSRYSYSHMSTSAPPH
# Chain of human Neurotensin Receptor (NTS), NTSR1 (gene 4923) (P30989 whole entry, looked up): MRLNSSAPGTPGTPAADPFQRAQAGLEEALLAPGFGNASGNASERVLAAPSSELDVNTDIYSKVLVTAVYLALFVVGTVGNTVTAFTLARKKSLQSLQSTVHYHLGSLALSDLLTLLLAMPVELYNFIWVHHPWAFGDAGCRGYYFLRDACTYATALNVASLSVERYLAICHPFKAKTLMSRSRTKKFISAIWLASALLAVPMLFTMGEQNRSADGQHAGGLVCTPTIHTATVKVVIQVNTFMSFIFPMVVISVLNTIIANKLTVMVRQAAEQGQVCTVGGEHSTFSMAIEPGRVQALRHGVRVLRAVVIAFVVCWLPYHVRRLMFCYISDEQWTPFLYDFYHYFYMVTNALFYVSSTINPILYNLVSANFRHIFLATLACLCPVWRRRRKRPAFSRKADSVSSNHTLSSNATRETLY
# Chain of human Vasopressin 1A Receptor (V1A), AVPR1A (gene 552) (P37288 whole entry, looked up): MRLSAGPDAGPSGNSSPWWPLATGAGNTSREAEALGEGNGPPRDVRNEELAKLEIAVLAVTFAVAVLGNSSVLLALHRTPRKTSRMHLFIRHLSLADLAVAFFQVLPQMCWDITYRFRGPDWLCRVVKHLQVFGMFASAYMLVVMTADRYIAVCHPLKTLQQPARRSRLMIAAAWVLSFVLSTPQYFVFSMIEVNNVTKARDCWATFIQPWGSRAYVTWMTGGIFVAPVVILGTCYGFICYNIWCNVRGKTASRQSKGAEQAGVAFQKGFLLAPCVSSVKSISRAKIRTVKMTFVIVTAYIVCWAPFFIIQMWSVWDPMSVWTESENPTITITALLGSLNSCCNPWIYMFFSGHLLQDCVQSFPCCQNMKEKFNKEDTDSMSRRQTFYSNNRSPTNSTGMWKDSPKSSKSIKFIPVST
compound,measurement,setting,value
NCCO,AC50,[1],37.9 µM (active)
CCCCC(CC)COC(=O)CC(C(=O)OCC(CC)CCCC)S(=O)(=O)O (stereo unspecified),AC50,[2],35.7 µM (active)
same,AC50,[3],10.3 µM (active)
same,AC50,[4],7.46 µM (active)
same,AC50,[5],8.9 µM (active)
same,AC50,[6],15.9 µM (active)
CN1CCN(Cc2cc(-c3ccc4[nH]c(=O)oc4c3)co2)[C@@H](c2ccc(F)cc2)C1,AC50,[2],35.4 µM (active)
same,outcome,[7],inactive
COc1cc(S(=O)(=O)O)c(C)cc1N=Nc1c(O)ccc2cc(S(=O)(=O)O)ccc12,AC50,[3],30 µM (active)
same,AC50,[8],17.1 µM (active)
CC1(C)CC(N=C=O)CC(C)(CN=C=O)C1 (stereo unspecified),outcome,[3],inactive
CCOC(=O)CCC(=O)OCC,outcome,[2],inactive
same,outcome,[4],inactive
same,outcome,[6],inactive
Nc1ccc2c(c1)C(=O)c1ccccc1C2=O,AC50,[3],38.4 µM (active)
CCOc1ccc2c(c1)C(C)=CC(C)(C)N2,outcome,[2],inactive
COCCOC[C@H](CC1(C(=O)NC2CCC(C(=O)O)CC2)CCCC1)C(=O)Oc1ccc2c(c1)CCC2 (stereo partly specified),outcome,[6],inactive
same,outcome,[8],inactive
Cc1cccc(Nc2cc(Cl)nc(SCC(=O)O)n2)c1C,AC50,[5],5.03 µM (active)
Cc1c(C(=O)O)c(O)cc2c1C(=O)c1c(O)c([C@@H]3O[C@H](CO)[C@@H](O)[C@H](O)[C@H]3O)c(O)c(O)c1C2=O,outcome,[8],inactive
CCCCCCCCCCCC(=O)OC,outcome,[4],inactive
Oc1ccc2ccccc2c1N=Nc1ccccc1,outcome,[2],inactive
CC1=C(/C=C/C(C)=C/C=C/C(C)=C/CO)C(C)(C)CCC1,outcome,[2],inactive
COc1cc(-c2nc(NC(=O)c3cc4cc(C)cc(C)c4n3CC(=O)O)sc2CCC2CCCCC2)c(OC)cc1Cl,AC50,[2],15.9 µM (active)
same,outcome,[5],inactive
same,AC50,[9],0.178 µM (active)
Cc1cccc(C)c1O,outcome,[1],inactive
same,outcome,[10],inactive
CNCc1cc(F)ccc1Oc1ccc(Cl)c(Cl)c1,outcome,[5],inactive
Nc1nc(N)c2nc(CNc3ccc(C(=O)N[C@@H](CCC(=O)O)C(=O)O)cc3)cnc2n1,outcome,[3],inactive
CC(C)(C)c1cc(O)c(C(C)(C)C)cc1O,outcome,[5],inactive
NC(=O)Cn1c(=O)cc(CCN2CCN(c3nccc4sccc34)CC2)c2ccc(F)cc21,AC50,[2],33.7 µM (active)
same,AC50,[8],0.47 µM (active)
C[Si]1(C)O[Si](C)(C)O[Si](C)(C)O[Si](C)(C)O1,outcome,[5],inactive
O=C(O)CCCCC(=O)O,outcome,[4],inactive
Cc1oc(-c2ccccc2)nc1CCOc1cccc2c1ccn2CCC(=O)O,AC50,[5],1.33 µM (active)
COc1ccc(S(=O)(=O)N2C(=O)[C@@](c3ccccc3OC)(N3C[C@H](O)C[C@H]3C(=O)N(C)C)c3cc(Cl)ccc32)c(OC)c1,AC50,[2],9.61 µM (active)
same,outcome,[3],inactive
same,outcome,[5],inactive
same,AC50,[7],12.3 µM (active)
O=C(N[C@@H](Cc1ccccc1)[C@@H](O)C(=O)N1C[C@@H](O)[C@@H](O)C1)c1cc2cc(Cl)ccc2[nH]1,AC50,[2],22.6 µM (active)
same,AC50,[9],11.9 µM (active)
Nc1ccccc1N,outcome,[8],inactive
CCc1c(C(=O)NN2CCCCC2)nn(-c2ccc(Cl)cc2Cl)c1-c1ccc(Br)cc1,outcome,[2],inactive
same,outcome,[3],inactive
CCCc1cc(=O)[nH]c(=S)[nH]1,outcome,[2],inactive
